Assay results: PubChem BioAssay AID463173 (ICCB-Longwood Screening Facility, Harvard Medical School, 2010)
The whole screen tested about 52,000 compounds, of which about 4,300 (8.3%) were called active. The sample holds actives, similar compounds and a random draw of the others, so the mix is not that of the screen. Unmarked numbers belong to inactive results. Rule as the data show it: active = survival mostly below about 52% (no sharp cut-off); inactive = mostly above about 56%.

Each compound was assayed on DeltatarO mutant (assay: S. aureus survival, RN4220 and DeltatarO strains – OD600, teichoic acid synthesis inhibitors, primary screen (AID 463173)). Conditions: S. aureus RN4220 wild type/DeltatarO growth, OD600, 18 h, stronger effect = lower value, screened at 18.75 µg/mL (by protocol).

| SMILES | survival |
| --- | --- |
| CCOC(=O)c1ccn(-c2nc(-c3cccc(OC)c3)cc(C(F)(F)F)n2)n1 | 18% (active) |
| CCN(CC)CCCNC(=O)CSc1nc2nc(C)c(Cc3c(F)cccc3Cl)c(C)n2n1 | 146% |
| COc1ccc(CCNC(=O)C(=O)NCC(c2cccs2)S(=O)(=O)c2cccs2)cc1 (configuration not stated) | 78% |
| COCCCNC(=O)c1c(NC(=O)c2nc(S(C)(=O)=O)ncc2Cl)sc2c1CCCC2 | 53% |
| C=CCc1cccc2cc(C(=O)Nc3ccc(F)cc3)c(=O)oc12 | 44% (active) |
| CN1C(=O)Cc2cc(S(=O)(=O)N3CCN(c4ccccc4F)CC3)ccc21 | 107% |
| COc1cccc(C(=O)N2CCN(CCc3ccncc3)CC2)c1 | 87% |
| Cc1ccc(-c2nc3sc(CCNC(=O)c4ccco4)c(C)n3n2)cc1 | 87% |
| Cc1ccccc1Cc1c(C)nc2nc(SCC(=O)NC(C)c3ccccc3)nn2c1C (configuration not stated) | 57% (active) |
| Cc1ccc2oc(=O)n(Cc3ccccc3Cl)c2c1 | -3% (active) |
| CCCOc1ccc(-c2nc3ccccc3c(=O)o2)cc1 | 64% |
| Cc1ccccc1CSCCNC(=O)CN(c1ccccc1)S(=O)(=O)N(C)C | 52% |
| COc1ccc(C)cc1NC(=O)C1CCN(S(=O)(=O)Cc2ccccc2)CC1 | 67% |
| CCSc1nc2ccccc2c(OCc2cc(C(=O)OC)ccc2OC)c1C(=O)OC | -12% (active) |
| O=S1(=O)c2ccccc2N(Cc2ccc(Cl)cc2)c2ccccc21 | 131% |
| O=C1CSC(=Nc2cccc(C(=O)O)c2)N1 | 82% |
| CCc1ccc(NC(=O)CC2C(=O)N(c3ccc(OC)cc3)C(=O)N2Cc2ccc(OC)cc2)cc1 (configuration not stated) | 100% |
| COc1ccc(CCNS(=O)(=O)c2ccc(N3CCCCS3(=O)=O)cc2)cc1 | 79% |
| CCN(CC)c1ccc(NC(=O)CN2C(=O)c3cccnc3Sc3ccccc32)c(C)c1 | -2% (active) |
| CCOC(=O)c1c(-c2ccccc2)oc2ccc(NS(=O)(=O)c3ccc(C)cc3)cc12 | 83% |
| CCCN(C(=O)COc1cc(=O)n(CC)c2ccccc12)c1ccc(C(C)C)cc1 | -22% (active) |
| Cc1ccc(C(C)C)c(OCC(=O)NCC2(N(C)C)CCCCC2)c1 | 95% |
| CCOC(=O)c1c(NC(=O)c2nc(SCC)ncc2Cl)sc(C(C)=O)c1C | 75% |
| Cc1ccc(Cn2c(SCc3ccc(C(=O)NC4CCCCC4)cc3)nc3ccncc32)cc1 | 71% |

| SMILES | survival |
| --- | --- |
| COc1cc(C2C(C(=O)Nc3ccccc3C)=C(C)Nc3ncnn32)ccc1OCC(N)=O (configuration not stated) | 82% |
| O=S(=O)(c1ccc2nc(Nc3cccc(F)c3)ccc2c1)N1CCCC1 | 72% |
| Cc1cc(C)c(NC(=O)Cn2c(=O)c3cccn3c3ccccc32)c(C)c1 | 51% |
| CCc1cccc(N2C(=O)CSC23C(=O)Nc2ccccc23)c1 (configuration not stated) | 85% |
| COc1cccc(C(=O)Nc2ccc(-c3nc4ccc(C)cc4s3)cc2)c1OC | 49% |
| Cc1ccccc1CNC(=O)CN1CCSc2ccccc21 | 89% |
| Cc1cn2c(=O)c(S(=O)(=O)NCc3ccc(F)cc3)c(C)nc2s1 | 88% |
| COc1ccc(NC(=O)c2oc3ccccc3c2NC(=O)C23CC4CC(CC(C4)C2)C3)cc1 | 80% |
| O=C(C1CCC1)N1CCc2cc(S(=O)(=O)NCc3ccc(F)cc3)ccc21 | 93% |
| CCOC(=O)c1c(Nc2ccc(F)cc2)nnc(-c2ccccc2)c1-c1ccccc1 | -3% (active) |
| CCOc1ccc(CCNc2ncnc3onc(C)c23)cc1OCC | 71% |
| CCc1ccc(NC(=O)CSc2nccn2C2CCCC2)cc1 | 70% |
| CCCN(CCC)c1nn2c(=O)c(C(=O)NCc3cccc(OC)c3)cnc2s1 | 84% |
| Cc1ccc(C2CCN(C(=O)c3cnn(-c4ccc(C)c(C)c4)c3C3CCN(C(=O)OC(C)(C)C)CC3)C2)cc1 (configuration not stated) | 90% |
| CCOc1ccc(NC(=O)Cn2cc(C(=O)c3ccc(CC)cc3)c(=O)c3cc4c(cc32)OCO4)cc1 | 86% |
| COc1ccccc1NC(=O)CN(c1cc(C)cc(C)c1)S(=O)(=O)c1c(C)[nH]c(=O)[nH]c1=O | 118% |
| COc1ccc(NC(c2nnc(-c3ccccc3)o2)c2ccccc2F)cc1Cl (configuration not stated) | 59% |
| CN(C)c1ccc(CNC(=O)CN2C(=O)CSc3ccc(S(=O)(=O)N4CCCC4)cc32)cc1 | 80% |
| CCn1c(=O)c2sccc2n2c(CCC(=O)N3CCN(c4ccc(C(C)=O)cc4)CC3)nnc12 | 65% |
| CCN(C(=O)c1cn(CC)c(=O)c2cc(OC)c(OC)cc12)c1ccc(C)c(C)c1 | 169% |
| Cc1cccc2c1-c1sc(C(=O)N(C)c3cccc(Cl)c3)cc1CO2 | 0% (active) |
| O=c1cc(COc2ccccc2Cl)nc2scc(-c3ccccc3)n12 | 81% |
| CCc1nnc2c3ccccc3nc(Nc3ccccc3OC)n12 | 57% |
